Compound activity deposited in PubChem by National Center for Advancing Translational Sciences (NCATS).
ALDH1A1 block = inhibitors of human aldehyde dehydrogenase 1A1; Purified ALDH1A1, NADH fluorescence, propionaldehyde substrate; P00352; Potency, µM (titrated, usually from 75.3 µM), for inactives: at the highest dose activity, negative = inhibition, usual class: inhibitors; hit rate 7.3% among 220,000; active = well fitted inhibition curve with a large enough effect, not every such curve was filed as active; inconclusive = small, poorly fitted or top-dose-only effect, or another doubt; inactive = no such curve, though single readings can be large or run the other way;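 note: plate controls were no enzyme wells and a reference inhibitor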
Target sequence (P00352 whole entry, looked up): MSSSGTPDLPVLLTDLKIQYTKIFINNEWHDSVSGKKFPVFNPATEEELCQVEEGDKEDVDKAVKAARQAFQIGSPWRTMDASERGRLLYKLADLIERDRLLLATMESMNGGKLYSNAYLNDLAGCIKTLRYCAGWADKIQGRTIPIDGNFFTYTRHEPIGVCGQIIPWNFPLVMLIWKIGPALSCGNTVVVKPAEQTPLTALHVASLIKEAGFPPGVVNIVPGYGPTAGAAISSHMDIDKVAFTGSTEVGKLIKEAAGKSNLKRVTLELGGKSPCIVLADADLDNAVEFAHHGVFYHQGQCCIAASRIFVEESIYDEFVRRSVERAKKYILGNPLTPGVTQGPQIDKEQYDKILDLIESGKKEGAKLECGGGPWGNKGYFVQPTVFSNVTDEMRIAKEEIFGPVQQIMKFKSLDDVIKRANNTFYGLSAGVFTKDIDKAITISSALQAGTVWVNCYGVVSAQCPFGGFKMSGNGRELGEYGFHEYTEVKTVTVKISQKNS
KinaseGlo FLuc = counter-screen: inhibitors of Kinase-Glo firefly luciferase; Kinase-Glo luciferase, ATP luminescence, 8 min; Potency, µM (series often up to 38.3 µM), without a hit: at the highest dose activity change, negative = inhibition, usual class: inhibitors; hit rate 0.28% among 200,000; note: % is set by controls: 0 for no effect and ±100 for the full control effect; nearly all actives have a fitted effect of over 60% in size
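Luminescence was the read-out, taken after 8-minute incubation at ambient temperature. Luciferase turned over luciferin with 10 uM ATP in imidazole pH 7.2 buffer containing KCl, MgCl2, Tween 20 and BSA.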
HTT ATP protect = protects HTT-Q103 PC12 cells, measured by ATP | AID 1471 | Potency, µM (highest dose often 56.4 µM), without a hit: cytoprotection (ATP increase), hits mostly activators | PC12 HTT-Q103 induced, cytoprotection, ATP luminescence, 40 h | hit rate 0.14% among 230,000; note: % of control where 0% means no effect; nearly all actives have a fitted effect of over 45% in size
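Quantitative HTS on tebufenozide-induced (100 nM) PC12 cells expressing HTTQ103 exon 1–GFP; compounds tested as a concentration series; survival measured via cellular ATP.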
HPGD block = inhibitors of human 15-hydroxyprostaglandin dehydrogenase (HPGD). P15428. purified HPGD, NADH fluorescence kinetic, PGE2 substrate. Potency, µM, for inactives: top-dose activity change, negative = inhibition, hits mostly inhibitors. hit rate 4.3% among 150,000; active = well fitted inhibition curve with a large enough effect, not every such curve was filed as active; inconclusive = small, poorly fitted or top-dose-only effect, or another doubt; inactive = no such curve, though single readings can be large or run the other way; note: % is set by controls: 0 for no effect and ±100 for the full control effect
Target sequence (P15428 whole entry, looked up): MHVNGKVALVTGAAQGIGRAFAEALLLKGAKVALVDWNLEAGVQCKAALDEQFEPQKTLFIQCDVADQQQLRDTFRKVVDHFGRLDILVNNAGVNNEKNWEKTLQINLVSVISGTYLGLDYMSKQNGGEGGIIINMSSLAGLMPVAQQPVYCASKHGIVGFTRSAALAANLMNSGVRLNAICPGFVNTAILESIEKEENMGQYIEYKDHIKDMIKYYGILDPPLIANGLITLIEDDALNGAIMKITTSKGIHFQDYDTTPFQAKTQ
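NADH formation kinetics: reaction with 30 uM PGE2 and 1 mM NAD+ (final), 20 nM enzyme, Tris-HCl pH 8 with Tween 20, after 15 min compound preincubation at room temperature. Fluorescence change, last versus first of five reads.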
Lamin A splicing = modulators of lamin A splicing | hit rate 0.01% among 200,000 | Potency, µM (highest dose often 46.1 µM), inactives show at the top dose ratio change, negative = inhibition, most hits filed as inhibitors | HeLa LMNA splicing GFP/RFP minigene ratio, 48 h | AID 1487; active = well fitted inhibition curve with a large enough effect in the signal ratio, with a control signal flat, not every such curve was filed as active; inconclusive = small, poorly fitted or top-dose-only effect, or effect the other way, or a change in a side signal; the % refers to the signal ratio; note: % is set by controls: 0 for no effect and ±100 for the full control effect
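S3 HeLa cells stably expressing lamin A-EGFP splicing minigene plus DsRed2, 600 cells/well, 48 h compound exposure at 37C. Laser-scanning cytometry; analysed as GFP (500-530 nm)/RFP (575-640 nm) total intensity ratio; 0.5% DMSO vehicle.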
HTT aggregate = mutant huntingtin aggregation inhibition. PC12 HttQ103-GFP aggregates, Acumen cytometry, 40 h. Potency, µM (doses to about 46.1 µM), without a hit: top-dose activity change, negative = inhibition, usual class: inhibitors. hit rate 1.1% among 220,000. AID 1688; note: % is set by controls: 0 for no effect and ±100 for the full control effect; nearly all actives have a fitted effect of over 60% in size
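Aggregate formation scored by laser-scanning cytometer (488 excitation, 500–530 emission) in lysed PC12 cells expressing Q103-GFP after 100 nM tebufenozide induction; library tested in dose series, with ATPLite reagent added in the multiplex.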
The depositor's hits bear a star; u = inconclusive; x = no result shown; [ ] = another dose, or the depositor's remark. Most compounds without a hit are left out; they make up all but 9% or so of the library. Unless noted, calls come from the whole dose curve; as a rule, active = well fitted curve in the direction sought with a large enough effect; inconclusive = small, poorly fitted or top-dose-only effect, or another doubt; inactive = no such curve, though single readings can be large; an effect the other way counts as inactive or inconclusive. Potency is the fitted concentration of half-maximal effect.

SMILES	ALDH1A1 block	KinaseGlo FLuc	HTT ATP protect	HPGD block	Lamin A splicing	HTT aggregate
Fc1ccc(-c2nnc3n2CCCCC3)cc1	-3.2%	-2.6%	-6.4%[10 µM]	x	12.0%[46 µM]	-5.7%
Cc1nc(-c2ccccc2)sc1-c1n[nH]c(=S)n1C	25.1µM*	1.1%	-18.9%	-28.2%	3.3%	11.6%
Cc1ccc2nsnc2c1N	-0.5%	-1.5%	21.5%[10 µM]	x	3.5%[46 µM]	-4.9%[9.22 µM]
C=CCNc1ccc(C(=O)O)cc1	1.7%	-0.4%	11.4%[10 µM]	-14.2%	-13.5%	-10.0%
O=C(Nc1nccs1)c1ccc(-c2ccc([N+](=O)[O-])cc2)o1	22.4µM*	-5.0%	x	x	u	x
COc1ccccc1CNC(=O)c1ccc2c(=O)n(CCCN3CCCC3=O)c(=S)[nH]c2c1	2µM*	-3.6%	-38.1%	x	u	-28.7%
Cn1c(C(=O)NCC2CCCO2)cc2oc3ccccc3c21 (stereo not given)	-6.7%	-5.4%	-24.3%	1.41µM*	u	-15.6%
OCc1nc2ccccc2n1CC(O)Cn1ccc2ccccc21 (stereo not given)	22.4µM*	-3.2%	-3.9%	-17.7%	u	u
CCN(CC)S(=O)(=O)c1cccc(NC(=O)COC(=O)CNC(=O)c2cccc(F)c2)c1	x	x	6.1%[10 µM]	x	x	-16.4%[9.22 µM]
O=C(NC(=S)Nc1ccc(N2CCCCC2)cc1)c1ccco1	u	-0.9%	u	17.8µM*	1.6%	-0.9%
CCc1cccc2c(C(=O)CSc3nncn3C)c[nH]c12	10.0%	-1.7%	-15.4%	x	-13.5%[46 µM]	-14.6%
CCN(CC)CCn1c2ccccc2c2cnc(N=CN(C)C)c(C#N)c21	u	8.6%	-87.1%	u	u	2.1%
CCOC(=O)c1c(C)c(C(=O)N2CCN(c3ccccc3)CC2)c(C)n1C	-3.9%	1.8%	-14.1%	x	x	-24.3%
O=C(NC(c1ccccc1)c1ccccc1)c1ccc(Br)o1	0.794µM*	3.5%	-1.0%	-1.8%	-3.6%	4.8%
COc1ccc(C)c2sc(N(CCCN(C)C)C(=O)c3ccc(S(=O)(=O)N(C)C)cc3)nc12	-2.1%	-0.9%	-3.5%	x	25.5%[9.22 µM]	-16.1%
O=C(NC(=S)Nc1ccc(N2CCOCC2)cc1)c1ccc2c(c1)OCCO2	20µM*	-1.0%	x	u	u	14.0%
CC(C)c1cc(-c2n[nH]c(=S)n2Cc2ccccc2)cs1	2µM*	-4.2%	-1.4%	u	-0.1%	13.0%
Cn1cccc1C(=O)C(=O)Nc1ccc(Cl)cc1	3.3%	u	-53.5%	-5.6%	8.2%[0.0737 µM]	2.4%
COC(=O)c1ccc(C(=O)OC)c(NC(=O)/C=C/C(=O)O)c1	x	x	15.1%[10 µM]	x	x	23.2%[9.22 µM]
Cc1ccccc1OCC(=O)OCC(=O)c1ccc(OC(=O)c2ccccc2)cc1	0.8%	-4.7%	-0.6%	-11.8%	7.3%	15.5%
CCS(=O)(=O)c1ccc2oc(Nc3cc(C)cc(C)c3)nc2c1	u	-0.1%	-51.5%	-27.2%	u	-4.7%
Nc1nnc(SCC(=O)Nc2sc3c(c2C(=O)c2ccccc2)CCCC3)s1	12.6µM*	-0.3%	-15.4%[10 µM]	-19.8%	u	8.5%
Cc1ccc(C)c(C(=O)COc2ccc(C)nc2[N+](=O)[O-])c1	1.58µM*	0.0%	-81.6%	-16.1%	u	13.6%[9.22 µM]
COc1ccc(CN2CCN(S(=O)(=O)c3ccc(C)cc3)CC2)cc1Br	20µM*	-3.0%	4.9%	-6.9%	-15.4%	-12.7%
O=C1NCCCC2c3c(cc(Br)c(O)c3Br)OC12N1CCCCC1 (stereo not given)	7.94µM*	-3.0%	-8.0%	12.6µM*	3.5%	5.9%
SMILES	ALDH1A1 block	KinaseGlo FLuc	HTT ATP protect	HPGD block	Lamin A splicing	HTT aggregate
COc1ccc(CNC(=O)CCSCc2ccccc2C)cc1	3.98µM*	3.4%	-36.0%	x	x	-11.1%
S=c1[nH]nc(Cc2cccs2)n1-c1cccc2ccccc12	-4.8%	1.8%	28.5%[10 µM]	25.1µM*	7.6%	12.0%
COc1ccc(S(=O)(=O)N2CCCCC2)cc1NC(=O)c1ccc([N+](=O)[O-])o1	3.16µM*	4.4%	-7.4%	x	u	18.1%
CN(C(=S)SCc1ccccc1)C1CCS(=O)(=O)C1 (stereo not given)	-2.7%	5.1%	-32.6%	x	-8.5%[46 µM]	-5.2%
CCCN1C(=O)c2cc(C(=O)Nc3ccc(OC)cc3OC)ccc2C1Nc1ccc(OC)cc1OC (stereo not given)	25.1µM*	x	-46.0%	x	x	1.6%
O=C1c2ccccc2S(=O)(=O)N1CC1CC(c2ccccc2)=NO1 (stereo not given)	u	8.3%	-20.2%	-15.5%	0.8%	-6.4%
COc1ccccc1CNC(=O)c1ccc(OCc2c(C)noc2C)c(OC)c1	u	-1.1%	-5.8%	-13.5%	9.7%	u
CCC(c1nnnn1Cc1cccs1)N1CCN(C(=O)c2ccco2)CC1 (stereo not given)	u	-2.1%	21.4%[10 µM]	x	-6.8%[46 µM]	22.3%[9.22 µM]
COc1cccc(NC(=O)N2CCN(c3nc(-c4cccc(OC)c4)cs3)CC2)c1	x	x	13.4%[10 µM]	x	x	17.5%[9.22 µM]
COc1ccc2[nH]c(=O)c(CN(C(=O)c3cccnc3)c3ccc(C)c(C)c3)cc2c1	x	x	10.4%[10 µM]	x	x	-7.5%[9.22 µM]
CS(=O)(=O)Nc1cccc(-c2nccc(-n3ccnc3)n2)c1	-5.2%	-0.6%	-5.8%	17.8µM*	9.7%	x
CN1C(C(=O)NCc2cccc(Br)c2)CC2Cn3c(nc4ccccc43)C21 (stereo not given)	x	x	19.0%[10 µM]	x	x	-4.9%[9.22 µM]
Cc1ccccc1Nc1nnc(SCC(=O)Nc2ccccc2[N+](=O)[O-])s1	13.6%	0.4%	-74.5%[10 µM]	u	u	u
CCS(=O)(=O)c1ccc2oc(SCC(=O)NC3CCCC(C)C3C)nc2c1 (stereo not given)	2.6%	0.3%	-81.3%[10 µM]	31.6µM*	-19.5%	u
Cc1cc(C(=O)CN2C(=O)C3CC=CCC3C2=O)c(C)n1-c1ccccc1 (stereo not given)	22.4µM*	-6.4%	-113.3%	-12.6%	u	-7.5%
C=CCNC(=O)c1ccc(Cn2c(=S)[nH]c3cc4c(cc3c2=O)OCO4)cc1	-2.6%	2.4%	-26.5%	-23.4%	3.0%	-12.5%
COc1cccc(/C=N/NC(=S)Nc2cccc(C(=O)O)c2)c1	31.6µM*	-0.7%	x	x	x	0.6%
Cc1c2ccccc2c(C)c2c1ccc1ccccc12	-2.9%	x	-206.7%	u	x	x
CCOC(=O)c1noc2ncnc(N3CCN(c4cccc(C(F)(F)F)c4)CC3)c12	x	x	x	x	-12.6%[46 µM]	x
CCOC(=O)C1CCN(C(=O)c2ccc(NC(=O)C3CCCO3)cc2)CC1 (stereo not given)	0.7%	0.2%	-6.7%[10 µM]	25.1µM*	-10.9%	-19.1%
CC(=O)Nc1ccc(NC(=O)Cn2cnc3c(nnn3Cc3ccc(F)cc3)c2=O)cc1	11.2µM*	3.6%	-12.5%	x	x	20.9%[9.22 µM]
